# Data reported in PubChem BioAssay.
# Activity calls are given as the source filed them. Unless noted, the rule behind the calls is not given here.
# What was measured:
# [1] = test system: XIP peptide (Xip251-270) binding; assay: small-molecule binders of XIP peptide, primary screen, biochemical, small-molecule microarray, fluorescence 635/667 nm, 0.1 µg/mL protein (AID 1182); conditions: fluorescent protein binding, 635 nm, higher = more signal, called active from +8 up or from −8 down
# [2] = test system: XIP peptide (Xip251-270); assay: small-molecule binders of XIP peptide, primary screen, biochemical, small-molecule microarray, fluorescence 635/667 nm, 0.5 µg/mL protein (AID 1183); conditions: small-molecule microarray binding, fluorescence 635 nm; higher = more signal
# [3] = Plasmodium falciparum growth inhibition, primary screen, strain 3D7, DAPI fluorescence, 100 nL (AID 1184);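 note: parasites grown inside human red blood cells in medium with human serum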; conditions: P. falciparum 3D7 growth, 3 d, higher = more signal
# [4] = target: Homeobox protein Hox-A13 (Mus musculus) (UniProt Q62424); assay: inhibitors of HoxA13-DNA binding, primary screen, biochemical, fluorescence polarization, labeled oligonucleotide (AID 1185); conditions: 15 min, higher = more signal, called active from +8 up or from −8 down
# [5] = inhibitors of hydroxyurea-induced Chk1 phosphorylation, primary screen, imaging, HeLa, phospho-Chk1 antibody, percent positive cells (AID 1186); conditions: hydroxyurea-induced phospho-Chk1 immunofluorescence imaging, higher = more signal
# [6] = inhibitors of hydroxyurea-induced Chk1 phosphorylation, primary screen, imaging, HeLa, phospho-Chk1 nuclear intensity (AID 1187); conditions: hydroxyurea-induced phospho-Chk1 immunofluorescence imaging, higher = more signal
# Homeobox protein Hox-A13 (Mus musculus), sequence (Q62424 whole entry, looked up): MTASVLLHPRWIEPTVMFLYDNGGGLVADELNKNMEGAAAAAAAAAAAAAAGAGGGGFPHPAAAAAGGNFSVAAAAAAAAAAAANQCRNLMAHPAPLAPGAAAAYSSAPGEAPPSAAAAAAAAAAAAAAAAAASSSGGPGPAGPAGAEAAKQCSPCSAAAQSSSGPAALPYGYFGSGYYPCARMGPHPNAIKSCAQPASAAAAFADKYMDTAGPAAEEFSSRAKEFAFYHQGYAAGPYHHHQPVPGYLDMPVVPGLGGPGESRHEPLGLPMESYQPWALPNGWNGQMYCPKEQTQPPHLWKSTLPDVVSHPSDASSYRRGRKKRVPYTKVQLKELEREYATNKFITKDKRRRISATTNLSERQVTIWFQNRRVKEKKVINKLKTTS
Compound,composite z-score [1],composite z-score [2],z-score [3],z-score [4],z-score [5],z-score [6]
C=C(C)c1cc2c(c(CCCCCC)n1)[Si](C(C)C)(C(C)C)OC2,-0.525 (inactive),-0.115,-0.631,-1.76 (inactive),0.213 (inactive),1.53 (inactive)
O=C1NC(=O)C2C1C=CC(C(O)CCc1ccccc1)N2Nc1ccc(Cl)cc1Cl (stereo unspecified),0.157 (inactive),0.284,1.5,-5.96 (inactive),0.738 (inactive),0.185 (inactive)
C=CCOC(=O)[C@H]1[C@@H]2C(=O)O[C@@H](c3ccccc3)[C@@H](c3ccccc3)N2[C@@H](c2ccc(OCCOC(=O)[C@@H]3C[C@@H]4C(=O)N5CCC[C@H]5C(=O)N4[C@@H]3c3ccc(O)cc3)cc2)[C@]12C(=O)Nc1ccc(I)cc12,0.773 (inactive),0.787,-1.64,2.54 (inactive),0.651 (inactive),0.571 (inactive)
O=C1O[C@H](c2ccccc2)[C@H](c2ccccc2)N2[C@H]1[C@@H](C(=O)N1CCN(c3ncccn3)CC1)[C@]1(C(=O)Nc3ccc(C#CC4(O)CCCCCC4)cc31)[C@H]2c1ccc(OCCO)cc1,2.51 (inactive),0.781,-2.13,0.271 (inactive),0.354 (inactive),0.527 (inactive)
CCCC[C@@H]1C[C@H]1[C@@H](NC(=O)c1ccccc1)c1ccc(C(F)(F)F)cc1,2.28 (inactive),-1.51,0.011,0.0892 (inactive),-0.27 (inactive),-0.226 (inactive)
O=C1C2C=CC(C(O)c3ccc(Br)cc3)N(Nc3ccccc3F)C2C(=O)N1c1ccccc1 (stereo unspecified),0.197 (inactive),0.704,-0.133,-2.41 (inactive),-0.863 (inactive),-0.909 (inactive)
C=CC[C@]1(C(=O)NCCN2CCOCC2)N=C(c2ccc(OCCCO)cc2)O[C@H]1c1ccccc1CN=[N+]=[N-],0.882 (inactive),0.887,-2.29,-4.74 (inactive),-0.005 (inactive),0.23 (inactive)
O=C1C2C=CC(C(O)c3ccc(F)cc3)N(n3cnnc3)C2C(=O)N1Cc1ccccc1 (stereo unspecified),0.34 (inactive),0.854,-1.09,-0.994 (inactive),0.0044 (inactive),-1.28 (inactive)
CCCCCCc1nc(C2CC2)cc2c1[Si](C(C)C)(C(C)C)OC2,-0.18 (inactive),0.259,-1.47,0.321 (inactive),-0.186 (inactive),-0.0437 (inactive)
C=C(COC)C(=O)CC[C@@H](OC(=O)c1cccnc1)c1ccc(OCCO)cc1,-0.344 (inactive),0.481,0.415,-4.4 (inactive),-0.0647 (inactive),-0.573 (inactive)
COC(=O)[C@@]1(Cc2ccc(OC)cc2)[C@H]2c3cc(C(=O)N(C)C)n(Cc4ccc(Cl)c(C(F)(F)F)c4)c3C[C@H]2CN1C(=O)c1ccccc1,-0.0177 (inactive),0.267,-1.48,-3.47 (inactive),0.472 (inactive),0.127 (inactive)
COCCOC(=O)N1C(=O)[C@@]2(c3cc(C#CCNC(N)=O)ccc31)[C@H](C(=O)N1CCc3cc(OC)c(OC)cc3C1)[C@H]1C(=O)O[C@H](c3ccccc3)[C@H](c3ccccc3)N1[C@@H]2c1ccccc1OCCO,1.53 (inactive),0.498,-2.2,0.577 (inactive),0.0782 (inactive),0.147 (inactive)
O=C1NC(=O)C2C1C=CC(C(O)c1ccco1)N2Nc1ccccn1 (stereo unspecified),-0.409 (inactive),-0.195,1.36,-3.55 (inactive),0.0556 (inactive),-0.0488 (inactive)
CN(C)CCCNC(=O)[C@@]1(C)c2ccccc2C(=O)N(Cc2ccccc2)[C@H]1c1ccc(CO)cc1,-0.328 (inactive),-0.711,-0.649,-2.18 (inactive),0.559 (inactive),0.749 (inactive)
C=C(COC)/C(=C/C[C@H](OC(C)=O)c1ccc(OCCO)cc1)c1cc(C(=O)OC)ccc1OC,0.192 (inactive),0.731,-2.95,-4.11 (inactive),-0.285 (inactive),0.98 (inactive)
Cc1cc(C)cc(N2C(=O)CSC2c2cccc([N+](=O)[O-])c2)c1 (stereo unspecified),0.397 (inactive),0.521,-0.0855,0.0457 (inactive),-0.251 (inactive),-0.335 (inactive)
C[N+](C)(C)CCCCCCNC(=O)[C@H]1C[C@H]2C(=O)N[C@@H](Cc3ccccc3)C(=O)N2[C@H]1c1ccc(O)cc1,0.901 (inactive),0.5,0.0933,-3.23 (inactive),0.141 (inactive),0.14 (inactive)
O=C1O[C@@H](c2ccccc2)[C@@H](c2ccccc2)N2[C@@H](c3ccc(O)cc3)[C@]3(C(=O)Nc4ccc(C#CC5=CCCCC5)cc43)[C@@H](C(=O)NC[C@H](O)c3ccccc3)[C@H]12,0.662 (inactive),0.772,-0.369,0.986 (inactive),-0.384 (inactive),-0.016 (inactive)
COCCCNC(=O)[C@@]1(Cc2ccccc2N=[N+]=[N-])COC(c2ccc(OCCCO)cc2)=N1,1 (inactive),0.626,-2.06,-5.18 (inactive),-0.0232 (inactive),-0.101 (inactive)
[N-]=[N+]=NCc1ccccc1[C@H]1OC(c2ccc(OCCCO)cc2)=N[C@@]1(CCS(=O)(=O)c1ccccc1)C(=O)NCC(O)CO (stereo partly specified),1.2 (inactive),0.781,-2.41,-2.82 (inactive),-0.0433 (inactive),0.0231 (inactive)
COC(=O)[C@@]1(Cc2ccc(F)cc2)[C@H]2c3cc(C(=O)N(C)C)n(Cc4cc(F)cc5c4OCOC5)c3C[C@H]2CN1C(=O)c1ccccc1,1.21 (inactive),0.628,-1.54,-2.73 (inactive),-0.909 (inactive),-0.669 (inactive)
CCC[C@@H]1C[C@@]1(CCC)[C@@H](NC(=O)OCc1ccccc1)c1ccc(-c2ccccc2)cc1,-0.384 (inactive),-0.237,-0.54,-3.15 (inactive),0.977 (inactive),0.198 (inactive)
O=C1OCCC/C=C\[C@H]2OC34C=CCN(CCN5CCOCC5)C(=O)[C@H]3N(CCCCCCO)C(=O)[C@@H]4C12 (stereo partly specified),3.43 (inactive),0.299,-0.282,-6.22 (inactive),-0.039 (inactive),0.587 (inactive)
COCCOC(=O)N1C(=O)[C@@]2(c3cc(C#CC4(O)CCCCCC4)ccc31)[C@H](c1ccc(O)cc1)N1[C@H](c3ccccc3)[C@H](c3ccccc3)OC(=O)[C@H]1[C@@H]2C(=O)NC[C@H](O)c1ccccc1,1.71 (inactive),0.681,-0.0194,-2.78 (inactive),-0.145 (inactive),-0.154 (inactive)
CCC(CC)C(O)C1C=CC2C(=O)N(c3ccccc3)C(=O)C2N1Nc1ccc(C(C)C)cc1 (stereo unspecified),0.0969 (inactive),0.586,-0.615,-3.2 (inactive),-0.681 (inactive),-0.765 (inactive)
CCCNC(=O)[C@@]1(c2ccc([N+](=O)[O-])cc2)CC(=O)N(C2CCCCC2)[C@@H]1c1ccc(CO)cc1,2.45 (inactive),0.73,-0.47,-3.27 (inactive),0.0926 (inactive),0.213 (inactive)
